High-throughput results: PubChem, National Center for Advancing Translational Sciences (NCATS)
LASV entry inh: inhibitors of Lassa virus binding or cell entry. Lassa virus pseudotype entry inhibition, cell reporter. Potency, µM (doses to about 37.9 µM), without a hit: at the top dose activity change, negative = inhibition, hits mostly inhibitors. 300,000 compounds, 1.2% hits. AID 540256; calls by dose curve; tested in HEK293 cells; note: potency is the fitted concentration of half-maximal effect; nearly all actives have a fitted effect of over 50% in size
VACV mCherry inh: vaccinia inhibition (mCherry reporter). Vaccinia virus mCherry reporter infection, fluorescence. Potency, µM (highest dose often 36.5 µM), without a hit: at the highest dose activity change, negative = inhibition, actives largely listed as inhibitors. 310,000 compounds, 0.63% hits. AID 720579; calls by dose curve; tested in A549 cells; note: potency is the fitted concentration of half-maximal effect; nearly all actives have a fitted effect of over 35% in size
HCMV inh: blocks human cytomegalovirus replication; HFF cells, HCMV-luciferase reporter, 72 h; hits give low values; activity change, negative = inhibition, % at 57.5 µM; 410,000 compounds, 4.5% hits; AID 1259415; in the data active = activity change below about -60%; inconclusive = no clear call, values can overlap the other calls; inactive = above about -39%
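Human foreskin fibroblasts infected with luciferase-reporter HCMV at MOI 1 PFU/cell, compounds at two doses. Luciferase measured 72 h post infection; normalized to buffer-only basal and Salinomycin (10uM) controls.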
FMDV inh: antivirals against foot and mouth disease virus. FMDV antiviral cell-based qHTS. Potency, µM (titrated, usually from 57.9 µM), without a hit: at the top dose activity change, negative = inhibition, actives largely listed as inhibitors. 410,000 compounds, 1.2% hits. AID 1159524; calls by dose curve; tested in HEK293T cells; note: read-out not given here; potency is the fitted concentration of half-maximal effect; nearly all actives have a fitted effect of over 45% in size
MARV entry inh: Marburg virus entry inhibition. Potency, µM (highest dose often 37.8 µM), for the others: at the top dose activity change, negative = inhibition, actives largely listed as inhibitors. Marburg virus pseudotyped entry inhibition, cell reporter. 300,000 compounds, 1.8% hits. AID 540276; calls by dose curve; tested in HEK293 cells; note: potency is the fitted concentration of half-maximal effect
VACV Venus inh: vaccinia inhibition (Venus reporter) | Potency, µM (series often up to 36.5 µM), inactives show top-dose activity change, negative = inhibition, usual class: inhibitors | 330,000 compounds, 0.46% hits | Vaccinia virus Venus reporter expression, fluorescence; calls by dose curve; tested in A549 cells; note: potency is the fitted concentration of half-maximal effect; nearly all actives have a fitted effect of over 30% in size
Active calls of the source: *; i = inactive; ? = inconclusive; nt = no result shown; [ ] = dose if it differs, or a comment. Hits are enriched below; roughly 6.5% of the tested compounds scored in any of these assays. % is set by controls: 0 for no effect and ±100 for the full control effect.

SMILES | LASV entry inh | VACV mCherry inh | HCMV inh | FMDV inh | MARV entry inh | VACV Venus inh
CSc1ccc(CNC(=O)Cn2c(-c3cccs3)cc3cc(F)ccc32)cc1 | -9%[46.1 µM] | -6% | -33 | -16% | nt | -15%
C[C@@H]1CC[C@H]2C(=O)N(Cc3cccc([N+](=O)[O-])c3)C[C@H](O)CN2[C@@H]1c1cccc(Br)c1 | 7%[14.3 µM] | nt | nt | nt | -10%[14.2 µM] | nt
O=C1CCC[C@@H]2CC(N(Cc3cc4ccccc4s3)c3ccccc3)C[C@@H]3CCN1[C@H]23 (stereo not given in full) | nt | i | nt | nt | nt | -11%
COc1ccc2c(C)c(CCC(=O)NCc3ccc(C)cc3)c(=O)oc2c1 | -18%[46.1 µM] | -11% | -9 | -20% | 4%[46.1 µM] | 1%
Cc1ccccc1Nc1cc(C(=O)NC2CCC(C)CC2)c2ccccc2n1 (stereo not given) | 21%[46.1 µM] | -14% | -78* | 43% | ? | -22%
COc1cc(=O)n2c(c1C(=O)N(C)Cc1cscn1)CCN(Cc1c(C)[nH]c3ccccc13)CC2 | nt | i | nt | -6% | nt | -7%
CCOC(=O)[C@]12Cc3cc(Cl)ccc3[C@H]1N(C(C)C)C(=O)c1ccccc12 | nt | ? | -99* | 10µM* | nt | ?
COc1ccc(-c2cc3nc(C)n(N)c(=O)c3s2)cc1 | nt | nt | -38 | 7.9µM* | nt | nt
N#Cc1ccc(S(=O)(=O)N[C@H]2CC[C@@]34CCCN3C(=O)CCC[C@H]4[C@H]2Cc2ccccc2)cc1 | nt | nt | -35 | nt | nt | nt
COC(=O)C1=C(C)N(Cc2ccccc2)C(=NCc2cccc(C(F)(F)F)c2)N[C@H]1c1cccc(F)c1 | nt | ? | -98* | 40µM* | nt | 13µM*
CCOc1cc(/C=N\Nc2ncc(F)c(N3CCOCC3)n2)ccc1Oc1nc(Cl)ncc1F | ? | i | -73* | 16µM* | ? | -24%
O=S(=O)(Nc1ncccn1)c1ccc(NC(=S)Nc2ccc(Cl)cc2)cc1 | nt | nt | -64* | 7% | nt | nt
O=C(C[n+]1ccc2ccccc2c1)c1ccc(O)c(O)c1 | nt | -4% | nt | nt | nt | -12%
CC1CCCN(C(=S)Nc2ccc(S(=O)(=O)N3CCCCC3)cc2)C1 (stereo not given) | -14%[46.1 µM] | i | -67* | -4% | -22%[46.1 µM] | -19%
COc1cccc(CSc2nnc(-c3ccncc3)n2N)c1 | ? | -5% | -69* | -2% | ? | -4%
O=C(CC1C[C@H](C(=O)N2CCOCC2)[C@@]2(CCC3CCCC3)c3[nH]c4ccccc4c3CCN2C1=O)NCc1cccc(C(F)(F)F)c1 (stereo not given in full) | nt | 10µM* | -17 | -34% | nt | 10µM*
CCCCCCCCN1C(=O)[C@@H](CC(=O)NCC2CCCCC2)C[C@@]2(C(=O)OC)C1=C[C@H](C1CCCC1)O[C@@H]2C | nt | nt | 9 | nt | nt | nt
CC(C)(C)C1CCc2nc(NC(=O)c3cccc(Cl)c3)sc2C1 (stereo not given) | 1%[46.1 µM] | 0% | -90* | 2µM* | ? | -13%
CN(C)CCCNc1nccc(N2CCN(C)CC2)n1 | nt | -6% | nt | nt | nt | -10%
CC(C)=CCC/C(C)=C/CNC(=O)C[C@H]1C[C@H](C(=O)N2CCOCC2)[C@@]2(C)c3[nH]c4ccc(Cl)cc4c3CCN2C1=O | nt | ? | -86* | ? | 0% | ?
CCc1ccc(CNC(=O)C2Cc3cc(S(=O)(=O)N4CCCCCC4)ccc3N2C(C)=O)cc1 (stereo not given) | 23%[46.1 µM] | ? | 4 | -11% | nt | ?
O=C1c2cccc3c([N+](=O)[O-])ccc(c23)C(=O)N1c1ccc(Cl)cn1 | ? | -10% | -105* | 25µM* | ? | 36%
Cc1ccccc1NC(=O)N1CCCN(c2ccc(C#N)cn2)CC1 | 3% | -10% | 49 | -19% | -2% | -3%
CCS(=O)(=O)N(C)C[C@@H]1OCc2ccccc2-c2c(n(C)c3ccccc23)C(=O)N([C@H](C)CO)C[C@@H]1C | nt | nt | -7 | nt | nt | nt
CC(=O)c1cn(CCOc2cc(C)ccc2C)c2ccccc12 | -17%[46.1 µM] | -13% | -32 | ? | 1.6µM* | -7%
SMILES | LASV entry inh | VACV mCherry inh | HCMV inh | FMDV inh | MARV entry inh | VACV Venus inh
CSc1cccc(NC(=O)Nc2ccccc2)c1 | 0% | -12% | -12 | 32% | 16% | -22%
CCCc1nn2cc(-c3ccc(C)c(C)c3)nc2s1 | 14%[46.1 µM] | 2% | -62* | -77% | -8%[46.1 µM] | -6%
OC1(c2cccs2)CN(c2ccccc2)C2=[N+]1CCCC2 (stereo not given) | -1% | -12% | -4 | -1% | -23%[46.1 µM] | -14%
COc1cccc(-c2nnc(NC(=O)c3ccc4ncsc4c3)o2)c1 | 1% | -9% | 4 | 3% | 10µM* | -24%
Cc1cc(C(=O)CCl)c(C)n1-c1c(C)n(C)n(-c2ccccc2)c1=O | ? | ? | -35 | 28µM* | ? | ?
CC(=O)N1CCN([C@@H]2c3cccc4cccc(c34)[C@H]2NS(=O)(=O)c2ccccc2)CC1 | nt | nt | nt | nt | -7% | nt
Cc1ccc(-c2nnc(-c3ccccc3)o2)cc1 | 10µM* | -3% | 108 | -20% | 16µM* | 1%
O=C1c2cccc3cc([N+](=O)[O-])cc(c23)C(=O)N1/N=C/c1ccc(O)cc1O | ? | 125% | -79* | ? | -17%[46.1 µM] | 158%
